ATXN viability: cell viability loss in ATXN counter-screen; S2 cells (HEK-293 line with an ATXN2-luciferase reporter) viability, CellTiter-Fluor protease fluorescence, 24 h; Potency, µM (titrated, usually from 56.7 µM), usual class: cytotoxic; AID 651635; 400,000 compounds, 0.49% hits; further: nearly all actives have a fitted effect of over 40% in size
KB-3-1 tox: kills parental KB-3-1 adenocarcinoma cells; KB-3-1 viability, CellTiter-Glo ATP luminescence, 72 h; Potency, µM (top dose mostly 46.1 µM), usual class: cytotoxic; 400,000 compounds, 1.4% hits; AID 1347075; further: nearly all actives have a fitted effect of over 60% in size
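72 h, 37 °C compound treatment of KB-3-1 parental cells; CellTiter-Glo added, 10 min, luminescence read. Data corrected against DMSO-only plates and normalized before curve fitting.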
HepG2 tox: kills HepG2 cells in TGF-b inhibitor counter-screen | Potency, µM (series often up to 46.1 µM), most hits filed as cytotoxic | AID 588856 | 410,000 compounds, 0.76% hits | HepG2 CAGA-GFP viability, ATP luminescence, 18 h
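CellTiter-Glo luminescence gave cytotoxicity after 18 hours at 37 degrees C. The cells were HepG2 CAGA-GFP in 1% FBS DMEM, stimulated with 500 pg/mL TGF-beta after compound addition. %Activity was normalised to no-cell wells (complete cell-killing) and DMSO (no toxicity), and curves were fitted and classified.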
TGFb inhibitor: inhibitors of TGF-b signaling. HepG2 CAGA-GFP TGF-b/SMAD3 reporter, GFP fluorescence, 18 h; TGF-beta stimulated, 500 pg/mL final. Potency, µM (highest dose often 46.1 µM), hits mostly inhibitors. 410,000 compounds, 1.2% hits; further: nearly all actives have a fitted effect of over 65% in size
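GFP signal (ex488/em500-530) from TGF-beta-stimulated HEPG2 CAGA-GFP cells, 500 pg/mL final, 18 h at 37 degrees C in DMEM plus 1% FBS, normalized to unstimulated and DMSO-stimulated controls.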
ATXN2 expr inh: reduces ATXN2 reporter expression in HEK-293 cells. HEK-293 ATXN2-luciferase reporter, luminescence, 24 h. Potency, µM (doses to about 57 µM), actives largely listed as inhibitors. 360,000 compounds, 0.72% hits. AID 1745845; further: nearly all actives have a fitted effect of over 55% in size
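qHTS (up to 57 uM final) was run with 24 h compound exposure of reporter cells at 37 °C. Each well was multiplexed: SteadyGlo luminescence measured ATXN2-luciferase expression after a fluorogenic Gly-Phe-AFC viability readout (25 uM final).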
KB-V1 MDR tox: KB-V1 MDR subline cytotoxicity. Potency, µM (series often up to 46.1 µM), usual class: cytotoxic. 400,000 compounds, 3.4% hits. KB-V1 MDR cells viability, CellTiter-Glo, 72 h; further: nearly all actives have a fitted effect of over 60% in size
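In this primary screen, KB-V1 cells overexpressing P-gp are incubated with library compounds (lowest to highest concentration) for 72 h at 37 degrees C before a luminescent ATP viability read.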
Numbers stand for hits; ! = repeats disagree. Only some compounds are listed: those with a hit (about 5.9% of all), similar ones and a draw of the others. The call rests on the fitted dose curve; in most records, active means well fitted curve in the direction sought with a large enough effect; inconclusive means small, poorly fitted or top-dose-only effect, or another doubt; inactive means no such curve, though single readings can be large; an effect the other way counts as inactive or inconclusive.

What do the screens show for `CCCC1=C(C(=O)OCC)C(c2ccc(F)cc2)n2ncnc2N1` (stereo not given)?
ATXN viability: inconclusive; KB-3-1 tox: inactive; HepG2 tox: inactive; TGFb inhibitor: inactive; ATXN2 expr inh: inactive; KB-V1 MDR tox: inactive

Results for Cc1ccc(NC(=O)c2nc(S(=O)(=O)Cc3ccccc3F)ncc2Cl)cc1 ?
KB-3-1 tox: inactive; HepG2 tox: 10µM; TGFb inhibitor: inconclusive; KB-V1 MDR tox: inconclusive

How did CCCCNC(=O)C1(C)CCCCN1C(=O)c1ccno1 (stereo not given) do in these assays?
ATXN viability: inactive; KB-3-1 tox: inactive; HepG2 tox: inactive; TGFb inhibitor: inactive; ATXN2 expr inh: inactive; KB-V1 MDR tox: inactive

What do the screens show for `COc1ccccc1NC(=O)Cn1cnc2sc(C)c(S(=O)(=O)N3CCCCC3)c2c1=O`?
ATXN viability: inactive; KB-3-1 tox: inactive; HepG2 tox: inactive; TGFb inhibitor: inactive; ATXN2 expr inh: inactive; KB-V1 MDR tox: 9.2µM

How did Cc1ccc2oc(-c3ccc(C)c(NC(=O)C(C)(C)Oc4ccc(Cl)cc4)c3)nc2c1 do in these assays?
ATXN viability: inactive; KB-3-1 tox: inactive; HepG2 tox: inactive; TGFb inhibitor: inactive; ATXN2 expr inh: inactive; KB-V1 MDR tox: inactive

Results for COc1cc(Cl)c(C)cc1N1C(=O)[C@@H]2C[C@H]1CN2Cc1ccccn1 ?
ATXN viability: inactive

Results for CC(=O)N(C)c1ccc(OCC(O)Cn2c3ccc(Cl)cc3c3cc(Cl)ccc32)cc1 (stereo not given) ?
ATXN viability: inconclusive; KB-3-1 tox: 21µM; HepG2 tox: 14µM; TGFb inhibitor: inconclusive; ATXN2 expr inh: inconclusive; KB-V1 MDR tox: 21µM

Results for CCC(C(=O)Nc1cc(Cl)c(OC)cc1OC)c1ccccc1 (stereo not given) ?
ATXN viability: inactive; KB-3-1 tox: inactive; HepG2 tox: inactive; TGFb inhibitor: inactive; ATXN2 expr inh: inactive; KB-V1 MDR tox: inactive

Results for O=C(/C=C/c1ccccc1)/C=C/c1ccccc1 ?
ATXN viability: 39.8µM; KB-3-1 tox: inconclusive; HepG2 tox: inactive; TGFb inhibitor: inconclusive; ATXN2 expr inh: inconclusive; KB-V1 MDR tox: inconclusive

How did COc1ccc(OC)c(-c2c3cc(O)c(=O)cc-3oc3cc(O)c(O)cc23)c1 do in these assays?
ATXN viability: 20µM; KB-3-1 tox: inactive; HepG2 tox: inactive; TGFb inhibitor: inconclusive; ATXN2 expr inh: inconclusive; KB-V1 MDR tox: inactive

Results for O=C(NCc1cccs1)C1CCN(C(=O)N2CCOc3ccccc32)CC1 ?
KB-3-1 tox: inactive; HepG2 tox: inactive; TGFb inhibitor: inactive; KB-V1 MDR tox: inactive

Results for CCc1cccc(C)c1Nc1c(-c2ccc(F)cc2)nc2sccn12 ?
HepG2 tox: inactive; TGFb inhibitor: inconclusive

Results for CCN1CCN(C(=O)c2ccc3c(c2)N(Cc2ccc(F)cc2)C(=O)c2ccccc2S3(=O)=O)CC1 ?
HepG2 tox: inactive

What do the screens show for `Cc1nn(C)cc1C(C(=O)NC1CCCCC1)N(C(=O)Cc1cccs1)c1ccc(C(C)C)cc1` (stereo not given)?
ATXN viability: inactive; KB-3-1 tox: inconclusive; HepG2 tox: inactive; TGFb inhibitor: inactive; ATXN2 expr inh: inactive; KB-V1 MDR tox: 2.91µM

Results for CCC(=O)Nc1ccc(N2CCCCC2)c(C(=O)Nc2ccccc2C)c1 ?
ATXN viability: inactive; KB-3-1 tox: inactive; HepG2 tox: inactive; TGFb inhibitor: inactive; ATXN2 expr inh: inactive; KB-V1 MDR tox: 12µM

What do the screens show for `O=C(NNC1=C(C(=O)C(F)(F)F)CCC1)c1ccc(Cl)cc1`?
ATXN viability: inconclusive; KB-3-1 tox: inactive; HepG2 tox: 10µM; TGFb inhibitor: 11.2µM; ATXN2 expr inh: inconclusive; KB-V1 MDR tox: inactive

What do the screens show for `CC(=O)N1CCN(S(=O)(=O)c2cccc(C(=O)OCc3ccc(F)cc3)c2)CC1`?
ATXN viability: inactive; KB-3-1 tox: inactive; HepG2 tox: inactive; TGFb inhibitor: inactive; KB-V1 MDR tox: inactive
